Screening data deposited in PubChem BioAssay by several laboratories.
TIM10 inh – inhibits growth of TIM10 yeast strain; S. cerevisiae TIM10 strain growth, BacTiter-Glo luminescence, 24 h; inhibition, % at 10 µM; 1.4% of 330,000 active; AID 463195;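 active means inhibition of 40% or more at the single tested concentration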;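 further: wild-type TIM10 isogenic control strain grown at permissive 25 °C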
tim23-1 inh – growth inhibitors of tim23-1 mutant yeast | S. cerevisiae tim23-1 growth, BacTiter-Glo luminescence, 24 h | inhibition, % at 20 µM | 1.3% of 330,000 active | AID 463212;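 active means growth inhibition of the mutant yeast at or above 50%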;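 further: temperature-sensitive mutant grown at 25 °C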
NLRP3 yeast inh – blocks the NALP3 inflammasome reconstituted in yeast; AID 2825; 0.39% of 330,000 active; Yeast reconstituted NLRP3/ASC/caspase-1, beta-gal luminescence, 24 h; inhibition, % at 10 µM;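 active means inhibition of 50% or more; inactive means inhibition below 50%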
tim10-1 inh – inhibits growth of tim10-1 mutant yeast. S. cerevisiae tim10-1 ts strain growth, BacTiter-Glo, 24 h. inhibition, % at 20 µM. 2.2% of 330,000 active;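 active means inhibition of at least 40%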;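 further: mutant grown at 25 °C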
PfHsp90 set2 – reduces growth (ATP signal) of yeast expressing P. falciparum Hsp90 | S. cerevisiae expressing PfHsp90, BacTiter-Glo ATP, 48 h; yeast lacking PDR1 and PDR3 efflux regulators | inhibition, % at 9.4 µM | 0.32% of 310,000 active;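 active means every replicate shows inhibition above about 80%, whatever the replicate mean, limit read from the data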
NALP1 inh – inhibitors of NALP1 inflammasome in yeast; S. cerevisiae NALP1/ASC/caspase-1 growth, X-gal OD620, 72 h; inhibition, % at 10 µM; 0.61% of 280,000 active; in the data active means inhibition mostly above about 24%, no sharp cut-off; inactive means mostly below about 32%
NALP3 confirm – confirmation of NALP3 inhibitors in yeast. 81% of 1,300 active. shares compounds with NLRP3 yeast inh. AID 435006. yeast expressing human NALP3, luminescence. inhibition, % at 10 µM; in the data active means inhibition above about 48%
Casp1 ASC ctr – counter-screen for NALP3 inhibitors: yeast caspase-1-ASC. shares compounds with NLRP3 yeast inh. yeast expressing Caspase-1-ASC, luminescence counter screen. inhibition, % at 10 µM. 66% of 1,000 active. AID 488784
NALP3 retest – yeast NALP3 inhibition, confirmed on retest | shares compounds with NLRP3 yeast inh | yeast expressing human NALP3, luminescence read-out | inhibition, % at 10 µM | 53% of 1,000 active | AID 488794
Numbers stand for hits; - = inactive; . = no result shown. Rows were chosen to be rich in hits. Some 4.1% of all compounds tested hit in one or more screens of this group. Unless noted, no stated cut-off is given here; in the data, active means inhibition above about 50%; inactive means the rest.

SMILES	TIM10 inh	tim23-1 inh	NLRP3 yeast inh	tim10-1 inh	PfHsp90 set2	NALP1 inh	NALP3 confirm	Casp1 ASC ctr	NALP3 retest
COc1ccc(C(=O)c2cc([N+](=O)[O-])ccc2N2CCCC2)cc1	-	-	56	-	-	-	-	.	.
Cc1cc(/C=N/NC(=O)c2cc3ccccc3o2)c(C)n1C	-	-	-	-	-	-	.	.	.
COCC(C)NC(=O)CCS(=O)(=O)c1nc(-c2ccc(OC)cc2)cc(C(F)(F)F)n1 (stereo not drawn)	-	-	-	-	-	-	.	.	.
Cn1c(N2CCOCC2)c(/C=N/O)c2ccccc21	-	-	-	-	-	-	.	.	.
Cc1[nH]c2c(C)cccc2c1CCNC(=O)C1CCCCC1C(=O)OCC(F)(F)F (stereo not drawn)	-	-	72	-	-	-	-	.	.
Cc1ccc(NC(=O)CN2CCN(CCN=CC3=C(O)CC(C)(C)CC3=O)CC2)cc1	-	-	55.0	-	.	-	58.5	-	-
CCC(C)c1ccccc1NC(=O)c1cc2cccc([N+](=O)[O-])c2[nH]1 (stereo not drawn)	-	-	52	-	.	.	-	.	.
C/C(=N\NC(=S)NC(C)C)c1ccc(Cl)c([N+](=O)[O-])c1	-	-	-	-	-	-	.	.	.
O=C(Nc1cc(Cl)ccc1-n1cncn1)c1ccc([N+](=O)[O-])s1	-	-	82.4	-	114.4	45.2	90.8	.	.
C(=C\c1ccccc1)/CSc1nnc(-c2cccnc2)o1	-	-	52.3	-	-	-	-	-	-
Cc1[nH]nc(Nc2ccc(Br)cc2)c1[N+](=O)[O-]	-	-	52	-	-	-	-	.	.
COc1ccc(/C=N/NC(=O)c2cc(-c3ccccc3)nc3ccccc23)cc1O	-	-	-	-	-	-	.	.	.
CCCCCC(=O)N1CCN(CCN=CC2=C(O)CC(c3cccs3)CC2=O)CC1 (stereo not drawn)	-	-	51	-	-	-	65	55	-
O=C(Nc1ccccc1)Nc1ccc(Cl)c([N+](=O)[O-])c1	-	-	-	-	-	-	.	.	.
COc1cccc(NC(=O)CN(C)C(C)C(=O)NC(C)c2ccc(Cl)cc2Cl)c1 (stereo not drawn)	-	-	-	-	-	.	.	.	.
Cc1cc(C(=O)COC(=O)c2csc3c2CCCC3)c(C)n1C	-	-	54	-	-	-	62	-	-
COc1ccccc1NS(=O)(=O)c1cccc(C(=O)N2CCN(C(=O)c3ccco3)CC2)c1	-	-	-	-	-	.	.	.	.
COc1ccc(C2=NN(C(=S)Nc3ccccc3)C(c3ccccc3)C2)cc1 (stereo not drawn)	-	-	-	-	-	-	.	.	.
CCC(=O)Nc1c(-c2ccc(Cl)cc2)c(=O)c2ccccc2n1C	-	-	-	-	-	-	.	.	.
O=S(=O)(Nc1ccc(S(=O)(=O)Nc2nccs2)cc1)c1ccc2c(c1)OCCO2	-	-	-	-	.	-	.	.	.
Cc1ccc(-c2c[nH]c(=S)n2-c2ccccc2F)cc1	-	-	55	-	-	-	-	.	.
COc1cccc(C(=O)Nc2nc3ccccc3s2)c1	-	-	-	-	-	-	.	.	.
O=C(O)c1ccc(-n2nc(C(F)(F)F)c3c2-c2ccoc2CC3)cc1	-	-	-	-	.	-	.	.	.
CC(Oc1ccccc1)C(=O)Nc1cc(Cl)ccc1-n1cncn1 (stereo not drawn)	-	-	56.9	-	.	.	58.7	52.3	-
N#C/C(=N\Nc1ccc(Cl)cc1)C(=O)c1ccccc1	-	-	55	-	-	-	59	73	84
SMILES	TIM10 inh	tim23-1 inh	NLRP3 yeast inh	tim10-1 inh	PfHsp90 set2	NALP1 inh	NALP3 confirm	Casp1 ASC ctr	NALP3 retest
COc1ccccc1NC(=O)Nc1ncccc1C	-	-	60	-	.	-	71	.	.
O=C1/C(=C\c2ccc3c(c2)OCO3)CCC/C1=C/c1ccc2c(c1)OCO2	-	-	-	-	-	-	48.8	-	-
CN1CCN(C(=O)c2ccc(NS(=O)(=O)c3cccc([N+](=O)[O-])c3)cc2)CC1	-	-	-	-	.	.	.	.	.
CC(=O)c1nc2ccccc2n1S(=O)(=O)c1ccc(Cl)cc1	-	-	-	-	-	-	.	.	.
Cc1cc(N(C)C)ccc1N=Nc1ccc(N)cc1	-	-	51	-	-	.	-	-	-
Cc1ccccc1NC(=O)Nc1ccccn1	-	-	53	-	-	-	69	-	-
Oc1ccc(N=Nc2ccc3c(c2)OCCO3)c(O)c1	-	-	50	-	-	.	66	.	.
CCOC(=O)c1cc2sc(C)cc2n1CC(=O)N1CCN(C(=O)c2ccco2)CC1	-	-	-	-	-	-	.	.	.
O=C(NCCN1CCOCC1)c1ccc(Cl)c(S(=O)(=O)NCc2ccccc2)c1	-	-	-	-	-	.	.	.	.
CSCc1cc(N(C)c2ccccc2)nc(-c2ccccn2)n1	-	-	67	-	-	-	71	74	81
CCc1ccc(OCC2c3cc(OC)c(OC)cc3CCN2C(=S)NCCOC)cc1 (stereo not drawn)	-	-	-	-	-	-	.	.	.
COc1cc(/C=N/NC(=O)c2csc3c2CCCC3)cc(OC)c1O	-	-	-	-	-	-	.	.	.
c1ccc(Sc2cccc3ccccc23)c(CNC2=NCCN2)c1	-	-	73.7	-	-	78.2	62.9	-	69.7
Nc1ccccc1SC/C=C/CSc1ccccc1N	-	-	52.4	-	-	-	57.2	-	-
CCN(Cc1ccncc1)C(=O)C1CCC(=O)N(Cc2ccc(Cl)cc2)C1 (stereo not drawn)	-	-	-	-	-	-	.	.	.
COc1ccc(S(=O)(=O)N(C)C[C@H]2Oc3ccc(NS(=O)(=O)c4cccs4)cc3C(=O)N([C@H](C)CO)C[C@@H]2C)cc1	.	.	.	.	-	.	.	.	.
O=C(Nc1cccc(S(=O)(=O)N2CCOCC2)c1)C1CC1	-	-	-	-	-	.	.	.	.
CCC1Nc2ncnc(N3CCN(c4ccccn4)CC3)c2N(Cc2ccc(Cl)cc2)C1=O (stereo not drawn)	-	-	50.5	-	-	.	59.8	-	51.6
COc1ccc(C2CC(=O)N(CCCN(C)CCc3ccc(OC)c(OC)c3)C2)cc1 (stereo not drawn)	-	-	-	-	-	-	.	.	.
Cc1ccc(-c2cc3c(nn2)-c2ccccc2C3=O)cc1	-	-	-	-	-	.	.	.	.
Cc1ccc(-c2c[nH]c(=S)n2-c2ccccc2)cc1	-	-	61	-	-	-	-	-	-
CC(C)Cc1nc(SCc2cccnc2)c2c(=O)n(C)c(=O)n(C)c2n1	-	-	60	-	-	-	64	57	-
CN(C)CCN(C(=O)c1ccc2ccccc2c1)c1nc2cc3c(cc2s1)OCCO3	-	-	-	-	-	-	.	.	.
COc1ccc(OCC(=O)N(Cc2sccc2C)C2CCS(=O)(=O)C2)cc1 (stereo not drawn)	-	-	-	-	-	-	.	.	.
